This note sets out measurements from PubChem BioAssay (Tox21).

Test [1] is described as follows: Caspase-3/7 induction in HepG2 cells by small molecules, qHTS assay (AID 1346978). Note: nearly all actives have a fitted effect of over 15% in size. In a few lines:
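Caspase-3/7 induction was measured by Caspase-Glo 3/7 luminescence (30 min, room temperature) after a 17 hr compound exposure of wild-type HepG2 cells seeded at 2,000 per well and pre-incubated 5 hr.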
In general terms: Quantitative high-throughput screening tests each substance at several concentrations.

Test [2] in a line: Caspase-3/7 induction in CHO-K1 cells by small molecules, qHTS cell viability counter screen (AID 1346979). Note: nearly all actives have a fitted effect of over 35% in size. In a few lines: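 To flag cytotoxic compounds, treated CHO-K1 wild-type cells were given CellTiter-Fluor at 16hr and read fluorescently after 1hr at 37C; the caspase-3/7 luminescence was measured in these same wells.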
The nature of test [3]: Caspase-3/7 induction in CHO-K1 cells by small molecules, qHTS assay (AID 1346980). Note: nearly all actives have a fitted effect of over 15% in size. In a few lines:
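Luminescent Caspase-Glo 3/7 read (30min, room temperature) quantified apoptosis induction. Cells were wild-type CHO-K1, treated with compound for 17hr at 37 C and 5% CO2.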

A short description of test [4]: Caspase-3/7 induction in HepG2 cells by small molecules, qHTS cell viability counter screen (AID 1346981). Note: series mostly up to about 92 µM; nearly all actives have a fitted effect of over 30% in size. In a few lines:
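Fluorescence read-out of live-cell protease activity (CellTiter-Fluor) after 1 hr with reagent. This was measured in the same wells as the caspase-3/7 luminescence, on HepG2 cells exposed to DMSO-dissolved compounds for 16 hr at 37 C.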

Test [5] has as its target Nuclear receptor subfamily 1 group I member 2 (Homo sapiens) (UniProt O75469). Kind of test: Human pregnane X receptor (PXR) small molecule agonists, qHTS assay (AID 1346982). Note: nearly all actives have a fitted effect of over 35% in size. Note: potency is the fitted concentration of half-maximal effect. The method in brief:
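HepG2 PXR-Luc reporter line, 5% charcoal-stripped FBS; 5 hr pre-incubation, compound (DMSO) 24 hr at 37 C/5% CO2; ONE-Glo 30 min RT; luminescence read-out.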

The target in test [6] is Acetylcholinesterase (Homo sapiens) (UniProt P22303). Put plainly: Acetylcholinesterase (AChE) small molecule antagonists: colormetric cell-based qHTS assay (AID 1347395; calls by dose curve; note: nearly all actives have a fitted effect of over 30% in size; note: potency is the fitted concentration of half-maximal effect). In a few lines: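 Neuroblastoma line SH-SY5Y supplied the enzyme; cells were preincubated with compound for 30 min at 37 C and 5% CO2. Acetylthiocholine with DTNB was then added for 90 min at 37 C, and thiocholine was measured by colour.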

Test [7] shares this target. Put plainly: Acetylcholinesterase (AChE) small molecule antagonists: enzyme-based qHTS assay (AID 1347397; calls by dose curve; note: nearly all actives have a fitted effect of over 55% in size; note: potency is the fitted concentration of half-maximal effect). The following applies: Potency: AChE enzyme activity inhibition. In a few lines:
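First, recombinant human AChE (50 mU/mL as dispensed) received test compound or DMSO. Second, plates stood 30 min at room temperature. Third, DTNB and acetylthiocholine were added, followed by 10 min at room temperature and colorimetric detection.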

For test [8], the target named is Nuclear receptor subfamily 1 group I member 2 (Rattus norvegicus) (UniProt Q9R1A7). Put plainly: Rat pregnane X receptor (rPXR) activation by small molecules, qHTS assay (AID 1346983). Note: nearly all actives have a fitted effect of over 20% in size. The following applies: rPXR luciferase reporter cells, One-Glo luminescence, 24 h; max activation: stronger effect = higher value. The method in brief: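 Luminescent readout (One-Glo luciferase, 30 min room temperature) followed 24 hr compound treatment at 37 C of rPXR cells plated 2,000 per well and preincubated 5hr; qHTS format with compounds delivered in DMSO.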

The target of test [9] is Nuclear receptor subfamily 1 group I member 2 (Homo sapiens) (UniProt O75469). Kind of test: CYP3A4 induction through human pregnane X receptor (PXR) by small molecules, qHTS assay (AID 1346984). Note: nearly all actives have a fitted effect of over 40% in size. The method in brief: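 HepG2-derived DPX-2 line carrying PXR plus a CYP3A4-promoter luciferase reporter; cells plated 5 hr, compound-exposed 24 hr at 37C. CYP3A4 activity probed with 3uM (final) Luciferin-IPA for 3hr, then luciferase read after One-Glo.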

Test [10] shares this target. Kind of test: Human pregnane X receptor (PXR) activation by small molecules, qHTS assay (AID 1346985). Note: nearly all actives have a fitted effect of over 40% in size. The method in brief: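 DPX-2 cells (HepG2 co-transfected with a PXR response element and a CYP3A4-promoter luciferase construct) were seeded at 2,000 per well, rested 5 hr at 37C, then exposed to DMSO-dissolved compounds for 24 hr. Activation was read as luciferase luminescence.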

Values joined by “and” are separate entries in the source; they are usually repeats but may differ in a detail not shown here. Equal entries are not always repeated. Results filed as inconclusive are left out. Some structures have more than one record in an assay (separate samples or runs), and their calls can disagree. Active and inactive are the calls of the source. Unless noted, calls come from the whole dose curve; as a rule, active = well fitted curve in the direction sought with a large enough effect in the repeat runs; inconclusive = weak or mixed curves; inactive = no such curve, though single readings can be large; an effect the other way counts as inactive or inconclusive.
% is set by controls: 0 for no effect and ±100 for the full control effect.

Nuclear receptor subfamily 1 group I member 2 (Homo sapiens), sequence (O75469 whole entry, looked up): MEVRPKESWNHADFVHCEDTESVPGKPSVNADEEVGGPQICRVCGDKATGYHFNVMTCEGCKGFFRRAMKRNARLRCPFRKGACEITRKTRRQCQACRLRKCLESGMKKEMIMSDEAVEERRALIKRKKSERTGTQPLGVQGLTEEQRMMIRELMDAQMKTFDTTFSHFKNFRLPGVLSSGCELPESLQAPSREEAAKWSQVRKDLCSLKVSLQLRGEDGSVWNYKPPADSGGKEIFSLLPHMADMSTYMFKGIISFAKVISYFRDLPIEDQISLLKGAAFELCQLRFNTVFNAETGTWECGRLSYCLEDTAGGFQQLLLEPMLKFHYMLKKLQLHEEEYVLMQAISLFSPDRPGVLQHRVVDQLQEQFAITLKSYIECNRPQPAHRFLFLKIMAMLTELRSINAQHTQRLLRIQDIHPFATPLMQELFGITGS
Acetylcholinesterase (Homo sapiens), sequence (P22303 whole entry, looked up): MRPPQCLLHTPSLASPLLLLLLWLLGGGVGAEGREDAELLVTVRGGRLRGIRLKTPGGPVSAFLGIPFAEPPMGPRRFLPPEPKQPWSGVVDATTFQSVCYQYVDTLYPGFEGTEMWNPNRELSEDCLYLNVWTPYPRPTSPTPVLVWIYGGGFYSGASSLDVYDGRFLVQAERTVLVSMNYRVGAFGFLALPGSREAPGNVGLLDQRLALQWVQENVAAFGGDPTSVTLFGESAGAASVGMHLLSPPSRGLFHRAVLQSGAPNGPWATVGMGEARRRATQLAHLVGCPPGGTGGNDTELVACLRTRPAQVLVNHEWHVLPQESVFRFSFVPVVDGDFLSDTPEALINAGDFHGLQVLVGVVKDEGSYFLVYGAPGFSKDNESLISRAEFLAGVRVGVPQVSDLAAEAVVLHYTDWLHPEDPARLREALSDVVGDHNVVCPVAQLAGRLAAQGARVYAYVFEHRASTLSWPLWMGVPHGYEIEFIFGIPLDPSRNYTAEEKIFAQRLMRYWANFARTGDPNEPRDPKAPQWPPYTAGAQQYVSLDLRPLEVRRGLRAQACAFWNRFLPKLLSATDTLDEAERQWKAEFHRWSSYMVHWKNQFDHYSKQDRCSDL
Nuclear receptor subfamily 1 group I member 2 (Rattus norvegicus), sequence (Q9R1A7 whole entry, looked up): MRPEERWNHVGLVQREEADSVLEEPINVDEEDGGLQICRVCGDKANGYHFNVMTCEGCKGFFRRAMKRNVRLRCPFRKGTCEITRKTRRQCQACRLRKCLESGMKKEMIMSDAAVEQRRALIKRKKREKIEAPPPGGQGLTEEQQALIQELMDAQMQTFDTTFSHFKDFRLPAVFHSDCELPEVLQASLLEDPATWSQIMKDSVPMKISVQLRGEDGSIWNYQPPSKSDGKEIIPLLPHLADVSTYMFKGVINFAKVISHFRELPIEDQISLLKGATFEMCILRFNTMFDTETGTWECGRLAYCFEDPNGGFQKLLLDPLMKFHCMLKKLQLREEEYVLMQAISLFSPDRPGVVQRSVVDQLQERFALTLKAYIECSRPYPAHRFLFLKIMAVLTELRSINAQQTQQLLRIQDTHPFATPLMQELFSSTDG

Regarding `CC(=O)C1CCOC1=O` (stereo not given), the call in test [1] and in [3] was inactive. Further, the Potency result in test [2], in test [4], in [5], in test [6] and in [7] was “inactive” in each case.
Turning to `Cc1ccc(O)c(C)c1`, the molecule was classed as inactive in [1] and in test [3]. The Potency entry in [2], in test [4], in test [5], in [6] and in [7] was “inactive” in each case.
Consider `N#Cc1cccc(C#N)c1`, for which the result in [1] and in test [3] was inactive. The Potency result in [2], in [4], in [5], in [6] and in [7] was “inactive” each time.
For the molecule `Nc1cccc(Cl)c1`, the outcome in test [1] and in test [3] was inactive. Also, the Potency entry in test [2], in test [4], in test [5], in test [6] and in test [7] was “inactive” each time.
Consider `CCOC(=O)CC(SP(=O)(OC)OC)C(=O)OCC` (stereo not given), for which the molecule was classed as inactive in test [1] and in [3]. Further, the Potency result in test [2], in test [4] and in test [5] was “inactive” each time. Also, the Potency is 3.02 µM (active) and 3.56 µM (active) in [6]; 3.38 µM (active) and 5.64 µM (active) in test [7].
Take `O=C(O)C1C(C(=O)O)C2(Cl)C(Cl)=C(Cl)C1(Cl)C2(Cl)Cl` (stereo not given): the outcome in test [1] and in test [3] was inactive. Further, the Potency entry in [2], in test [4], in [5], in [6] and in [7] was “inactive” each time.
Consider `CNc1cnn(-c2cccc(C(F)(F)F)c2)c(=O)c1Cl`, for which the result in test [1] and in [3] was inactive. For the same molecule, the Potency entry in [2], in [4], in [6] and in [7] was “inactive” each time. Further, in test [5], the Potency is 46.8 µM (active) and 34.4 µM (active).
For `O=C(O)C(Br)Br`, the molecule was classed as inactive in test [1] and in test [3]. Further, the Potency result in test [2], in [4], in test [5], in [6] and in test [7] was “inactive” each time.
`O=C(O)Cc1ccccc1`: the outcome in [1] and in [3] was inactive. The Potency result in [2], in test [4], in test [5], in test [6] and in test [7] was “inactive” in each case.
On to `N#CN=C(N)N`, for which the call in [1] and in test [3] was inactive. Further, the Potency entry in test [2], in [4], in [5], in test [6] and in [7] was “inactive” throughout.
For `CN(C)C(=O)C(c1ccccc1)c1ccccc1`, the outcome in [1] and in [3] was inactive. Also, the Potency result in test [2], in test [4], in test [6] and in test [7] was “inactive” each time. Also, the Potency result in test [5] is “inactive and 19.3 µM (active)”.
Turning to `Cc1ccc(N=C=O)cc1N=C=O`, the molecule was classed as inactive in test [1] and in test [3]. Further, the Potency entry in [2], in test [4], in test [6] and in test [7] was “inactive” in each case. Moreover, the Potency in test [5] was 60.9 µM (active) and inactive.
Consider `COC(=O)Nc1cccc(OC(=O)Nc2cccc(C)c2)c1`, for which the molecule was classed as inactive in test [1] and in test [3]. The Potency result in [2], in [4], in [6] and in [7] was “inactive” in each case. The Potency in test [5] was 10.9 µM (active).
On to `CSc1nnc(C(C)(C)C)c(=O)n1N`, for which the result in [1] and in test [3] was inactive. In addition, the Potency result in test [2], in [4], in test [5], in test [6] and in test [7] was “inactive” throughout.
In the case of `CN(C)NC(=O)CCC(=O)O`, the call in [1] and in test [3] was inactive. Moreover, the Potency result in test [2], in test [4], in [5], in test [6] and in [7] was “inactive” throughout.
For `C=CC#N`, the molecule was called inactive in [1] and in [3]. The Potency result in test [2], in test [4], in [5], in test [6] and in [7] was “inactive” in each case.
On to `O=C(O)c1cc(Oc2ccc(C(F)(F)F)cc2Cl)ccc1[N+](=O)[O-]`, for which the result in test [1] and in [3] was inactive. The Potency entry in [2], in test [4], in test [6] and in test [7] was “inactive” in each case. The Potency entry in test [5] was “inactive and 61.4 µM (active)”.
Consider `C=C(C)C(=O)OCC(CC)CCCC` (stereo not given), for which the call in [1] and in [3] was inactive. The Potency entry in [2], in test [4], in [5], in [6] and in test [7] was “inactive” in each case.
With `CC(=O)/C=C/c1ccccc1`, the result in test [1] and in test [3] was inactive. Further, the Potency result in test [2], in [4], in [5], in [6] and in test [7] was “inactive” throughout.
On to `CC(C)CCCCCCOC(=O)c1ccccc1C(=O)OCCCCCCC(C)C`, for which the outcome in test [1] and in test [3] was inactive. Besides, the Potency entry in [2], in test [4], in test [5], in test [6] and in [7] was “inactive” throughout.
For the molecule `OCC(O)CCl` (stereo not given), the molecule was called inactive in [1] and in test [3]. The Potency entry in test [2], in test [4], in [5], in test [6] and in test [7] was “inactive” in each case.
`OCc1ccco1`: the call in test [1] and in test [3] was inactive. Also, the Potency result in test [2], in test [4], in test [5], in [6] and in test [7] was “inactive” in each case.
With `O=C/C=C/c1ccccc1`, the molecule was called inactive in [1] and in test [3]. The Potency result in test [2], in [4], in test [9], in [10] and in test [6] was “inactive” each time. For the same molecule, the max activation in test [8] is 2.2% (inactive). Besides, in [7], the Potency result was “inactive and 64 µM (active)”.
For the molecule `O=[N+]([O-])c1ccc(Cl)c(Cl)c1`, the molecule was called inactive in [1] and in test [3]. Further, the Potency entry in test [2], in test [4], in test [5], in test [6] and in test [7] was “inactive” throughout.
